FXIa inh mix = blocks human factor XIa in pooled compound mixtures; P03951; hit rate 0.19% among 62,000; inhibition, % at 5 µM; AID 680; purified FXIa, fluorogenic substrate;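 note: each value is inhibition by a whole ten-compound pool holding the compound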
Cathepsin G inh = cathepsin G (human) inhibition; P08311; purified enzyme, AMC-tetrapeptide fluorescence, pooled mixtures; inhibition, % at 5 µM (by protocol); hit rate 0.2% among 62,000; AID 581;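 active = inhibition above 20% in each of the two mixture wells holding the compound; inactive = inhibition of 20% or less in either well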
Ec RNAP inh = blocks E. coli RNA polymerase transcription; hit rate 0.2% among 62,000; AID 559; P0A8V2; inhibition, %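 (tested at 10 µM)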; fluorescence transcription assay; in the data active = inhibition above about 20%
FXIIa mix inh = inhibitors of human coagulation factor XIIa, pooled mixtures; purified FXIIa, fluorogenic substrate; hit rate 0.2% among 62,000; AID 684; inhibition, % at 5 µM; P00748
Target sequence (P00748 20-372 limits assumed): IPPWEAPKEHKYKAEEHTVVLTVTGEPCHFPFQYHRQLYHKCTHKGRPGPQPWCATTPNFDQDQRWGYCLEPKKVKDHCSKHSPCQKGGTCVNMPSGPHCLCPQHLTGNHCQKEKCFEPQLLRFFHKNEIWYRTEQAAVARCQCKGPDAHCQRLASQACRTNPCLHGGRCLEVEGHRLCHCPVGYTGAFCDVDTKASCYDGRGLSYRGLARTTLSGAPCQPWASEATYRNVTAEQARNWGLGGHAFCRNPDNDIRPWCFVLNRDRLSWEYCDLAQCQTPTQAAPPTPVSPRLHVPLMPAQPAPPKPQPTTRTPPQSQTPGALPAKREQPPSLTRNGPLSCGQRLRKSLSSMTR
Target sequence (P00748 373-615 limits assumed): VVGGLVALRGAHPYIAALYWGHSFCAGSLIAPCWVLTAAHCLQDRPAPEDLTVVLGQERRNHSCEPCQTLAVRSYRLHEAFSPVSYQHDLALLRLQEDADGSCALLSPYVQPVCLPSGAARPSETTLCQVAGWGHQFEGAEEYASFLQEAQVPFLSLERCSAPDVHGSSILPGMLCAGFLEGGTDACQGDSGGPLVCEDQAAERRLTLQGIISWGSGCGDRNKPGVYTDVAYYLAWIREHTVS
C1s inh = blocks human complement C1s protease activity | hit rate 0.16% among 62,000 | purified C1s, fluorogenic AMC substrate, pooled mixtures | AID 538 | mean inhibition % of two 10-compound mixtures (active compounds read high), % at 5 µM (by protocol);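 active = inhibition above 20% in each of the two 10-compound mixture wells holding the compound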
Each line names hits and unclear results; the compound was inactive in the other large screens. Compounds with a hit are over-represented: about 0.65% of the library has one in this group of screens. Cut-off read from the data, not from the text of the source, unless noted: active = inhibition above about 20% (passing the limit was not always enough); inactive = the rest.

CC(=O)Nc1cccc(NC(=O)Nc2ccc(C(C)=O)cc2)c1	FXIa inh mix 25.3
CCOC(=O)CSc1nnc(CNC(=O)Cc2ccccc2)n1C	none
Cc1ccc(C)c(-n2c(CNc3ccc(F)cc3)nnc2SCC(N)=O)c1	none
CCCN(c1ccc(C(C)C)cc1)S(=O)(=O)c1c(C)noc1C	FXIIa mix inh 34.8
N#Cc1nc(-c2ccc(OCc3ccccc3)cc2)oc1NCc1cccnc1	none
CCN1CCN(S(=O)(=O)c2ccc(OC)c(Br)c2)CC1	none
COC(=O)c1ccccc1NC(=O)c1cc2sccc2n1C	Cathepsin G inh 30.9
Cn1c(=O)n(C)c2cc(C(N)=O)ccc21	FXIIa mix inh 31.6
CCC(=O)Nc1nc(C)cc(SCC(=O)OC)n1	FXIa inh mix 20.7
COc1ccc(C2=Nn3c(nnc3-c3ccccc3)SC2)cc1OC	none
COc1ccc(Cl)cc1NC(=O)N(C)Cc1c(C)nn(C)c1C	none
COc1ccc(-c2nnc(SCc3ncc(-c4ccccc4)o3)o2)cc1	none
COc1cc(-c2nnc(SCC(=O)c3cc(C)n(CC4CCCO4)c3C)o2)cc(OC)c1OC (stereo not drawn)	C1s inh 22.4
CN(C)S(=O)(=O)Nc1ccc2c(c1)OCO2	FXIa inh mix 24.2
Cc1nn(C(=O)c2cccnc2)c(C)c1C	none
Cc1cc(C)n(CCc2nc3c4ccccc4nc(SCc4ccc(C#N)cc4)n3n2)n1	FXIIa mix inh 25.6
O=C(CCC1CCCC1)Nc1ccc(Br)cn1	none
COc1cccc(OCc2nnc(SCC(=O)NCc3ccco3)n2CCc2ccccc2)c1	none
CC1(C)CC(=O)C2=C(C1)OC(=O)C2(NC(=O)c1cccs1)C(F)(F)F (stereo not drawn)	none
CCn1c(SC)nnc1-c1sc2cc(Cl)ccc2c1Cl	FXIIa mix inh 42.5
COc1ccccc1NC(=O)CSc1nnc(CNC(=O)COc2ccc(Cl)cc2)o1	none
CCOC(=O)N1CCC(N2C(=O)c3cc(C(=O)NC4CCCCC4)ccc3C2O)CC1 (stereo not drawn)	FXIa inh mix 24.8
Cc1cc(C)cc(N2CCCn3c2nc2c3c(=O)n(CCN3CCOCC3)c(=O)n2C)c1	FXIa inh mix 22.7
CCOC(=O)c1[nH]c(C)c(C(=O)Nc2cc(Cl)ccc2C)c1C	none
COCCNC(=O)c1cc(-c2ccc(OC)c(OC)c2)on1	none
Cc1cc(NC(=O)c2noc3c2CCc2ccccc2-3)n(-c2ccccc2)n1	Cathepsin G inh 58.7
CCOc1ccc2[nH]c3c(N4CCN(c5ccccn5)CC4)ncnc3c2c1	C1s inh 69.0
O=C(CCn1[nH]c(=O)c2ccccc2c1=O)OC1CCCCC1	FXIa inh mix 20.5
COc1cc(-c2nnc(SCC(=O)c3ccc(C)cc3)o2)cc(OC)c1OC	none
CCOc1ccc(NCc2nnc(SCC(=O)Nc3cc(C)on3)n2-c2ccc(OC)cc2)cc1	Ec RNAP inh 25.1
CN(C(=O)c1ccncc1)C1CC(C)(C)N(O)C(C)(C)C1	Ec RNAP inh 20.7
Cc1cc(C)n2c(SCc3ccc(C#N)cc3)nnc2n1	none
COc1cc(C(N)=O)ccc1OCc1ccccc1	none
O=C(NC1CC2CCC(C1)N2C(=O)NCc1ccccc1)C1CC1 (stereo not drawn)	none
COc1ccccc1-c1cc(C(=O)NCc2ccc(Cl)cc2)no1	Cathepsin G inh 45.7
COc1ccc(-n2c(COc3cccc(C)c3)nnc2SCC(=O)NCc2ccco2)cc1	Ec RNAP inh 21.8
COc1ccccc1-c1c(C#N)c(SCC(=O)N2CCCC2)nc(C)c1C(N)=O	Cathepsin G inh 24.9
CSC1=C(C#N)C(c2ccc(C(C)C)cc2)CC(=O)N1 (stereo not drawn)	none
CCN1C(=O)c2cccc3cccc1c23	none
Cc1cc(=O)[nH]c(N2CCN(Cc3ccccc3)CC2)n1	none
Cc1cnc(C(=O)Nc2ccccc2-c2ccc(C)o2)cn1	Cathepsin G inh 28.2
CCCCc1c(O)nc(N2CCN(Cc3ccccc3)CC2)[nH]c1=O	Ec RNAP inh 42.6
CC(O)Cn1cnc2c1c(=O)n(C)c(=O)n2C (stereo not drawn)	none
Cn1c(=O)oc2cc(S(=O)(=O)Nc3ccc4c(c3)OCO4)ccc21	FXIIa mix inh 45.1
COC(=O)CSc1nc2nc(C)cc(C)n2n1	none
C/C(=N/n1cnnc1)c1cccnc1	Ec RNAP inh 26.8 (no result: FXIa inh mix, Cathepsin G inh, FXIIa mix inh, C1s inh)
c1ccc(-c2nc3c4ccccc4nc(N4CCN(c5ccccn5)CC4)n3n2)cc1	none
CCOC(=O)c1[nH]c(C)c(C(=O)Nc2ccccc2C)c1C	Ec RNAP inh 21.3
COc1ccc(C(=O)Nc2ccccc2C(=O)NCCCn2ccnc2)cc1	none
COc1ccc(CC(=O)OCc2cc3ccccc3[nH]c2=O)cc1	C1s inh 67.4
O=C(CCN1C(=O)COc2ccccc21)NCc1cccs1	none
O=C(Nc1ccccc1C(=O)NCCCn1ccnc1)c1ccccc1	Ec RNAP inh 20.8
CC12CCC(C(=O)N3CCN(c4ccccc4)CC3)(CC1=O)C2(C)C (stereo not drawn)	none
